PubChem BioAssay AID1159580 (chemical genetic matrix, 2015)
About 2,000 (36%) of roughly 5,500 compounds were called active. Not shown: some 18% with an inconclusive outcome. Rule as the data show it: active = normalized growth mostly below about 0.91 (no sharp cut-off); inconclusive = no clear call, values can overlap the other calls; inactive = mostly above about 0.92. This is one part of the list.

Test: chemical genetic growth profiling, strain panel (AID 1159580);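 also: tested at 20 µM; growth read once vehicle control cultures reached saturation at 30 °C; 1 = growth at the plate median or of vehicle wells; lower values mean less growth of the strain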
Settings: S. cerevisiae deletion strains, growth OD
[1] = locus YDL101C, strain DUN1, active compounds read low
[2] = locus YHR030C, strain SLT2, active compounds read low
[3] = locus YDR150W, strain NUM1, active compounds read low
[4] = locus YGR078C, strain PAC10, active compounds read low
[5] = locus YNL153C, strain GIM3, active compounds read low
[6] = locus YNL322C, strain KRE1, active compounds read low
[7] = locus YPL055C, strain LGE1, active compounds read low
[8] = locus YPL241C, strain CIN2, active compounds read low

Measured: normalized growth

CCc1cc2c(cc1-c1csc(C/C(N)=N\O)n1)C(C)(C)CCC2(C)C
active: locus YER123W, strain YCK3, active compounds read low 0.568 | locus YER133W, strain GLC7, active compounds read low 0.712 | locus YGR052W, strain FMP48, active compounds read low 0.567 | [2] 0.499 | locus YJR066W, strain TOR1 (second series), active compounds read low 0.601 | locus YKL048C, strain ELM1, active compounds read low 0.721 | locus YKL101W, strain HSL1, active compounds read low 0.701 | locus YLR113W, strain HOG1, active compounds read low 0.369 | locus YML070W, strain DAK1, active compounds read low 0.618 | locus YNL183C, strain NPR1, active compounds read low 0.553 | locus YOR231W, strain MKK1, active compounds read low 0.525 | locus YPL031C, strain PHO85, active compounds read low 0.639 | locus YPL153C, strain RAD53, active compounds read low 0.552 | locus YPL256C, strain CLN2, active compounds read low 0.546
inactive: locus YAR019C, strain CDC15, active compounds read low 0.985 | locus YBL105C, strain PKC1, active compounds read low 0.974 | locus YBR135W, strain CKS1, active compounds read low 0.969 | locus YBR136W, strain MEC1, active compounds read low 0.981 | locus YBR160W, strain CDC28, active compounds read low 0.986 | locus YDL017W, strain CDC7, active compounds read low 0.978 | locus YDL028C, strain MPS1, active compounds read low 0.985 | [1] 0.979 | locus YDL108W, strain KIN28, active compounds read low 0.968 | locus YDL132W, strain cdc53, active compounds read low 0.965 | locus YDL214C, strain PRR2, active compounds read low 0.757 | locus YDR052C, strain DBF4, active compounds read low 0.974 | locus YDR054C, strain cdc34, active compounds read low 0.97 | locus YDR226W, strain ADK1, active compounds read low 0.976 | locus YDR477W, strain SNF1, active compounds read low 0.75 | locus YFL009W, strain cdc4, active compounds read low 0.967 | locus YFL029C, strain CAK1, active compounds read low 0.974 | locus YFR003C, strain YPI1, active compounds read low 0.974 | locus YFR019W, strain FAB1, active compounds read low 0.819 | locus YFR028C, strain CDC14, active compounds read low 0.973 | locus YGR040W, strain KSS1, active compounds read low 0.749 | locus YGR092W, strain DBF2, active compounds read low 0.722 | locus YHR079C, strain IRE1, active compounds read low 0.525 | locus YHR082C, strain KSP1, active compounds read low 0.647 | locus YHR205W, strain SCH9, active compounds read low 0.77 | locus YIL147C, strain SLN1, active compounds read low 0.981 | locus YJL095W, strain BCK1, active compounds read low 0.532 | locus YJL128C, strain PBS2, active compounds read low 0.962 | locus YJL157C, strain FAR1, active compounds read low 0.779 | locus YJR016C, strain ILV3, active compounds read low 0.965 | locus YJR066W, strain TOR1, active compounds read low 0.666 | locus YKL067W, strain YNK1, active compounds read low 0.755 | locus YKL193C, strain SDS22, active compounds read low 0.973 | locus YKL203C, strain TOR2, active compounds read low 0.764 | locus YLR133W, strain CKI1, active compounds read low 0.813 | locus YLR403W, strain SFP1, active compounds read low 0.784 | locus YMR001C, strain CDC5, active compounds read low 0.969 | locus YMR205C, strain PFK2 (second series), active compounds read low 0.78 | locus YMR277W, strain FCP1, active compounds read low 0.963 | locus YNL006W, strain LST8, active compounds read low 0.977 | locus YNL020C, strain ARK1, active compounds read low 0.788 | locus YNL161W, strain CBK1, active compounds read low 0.977 | locus YNL207W, strain RIO2, active compounds read low 0.964 | locus YNL222W, strain SSU72, active compounds read low 0.972 | locus YNL307C, strain MCK1 (second series), active compounds read low 0.797 | locus YOL078W, strain AVO1, active compounds read low 0.969 | locus YOL136C, strain PFK27, active compounds read low 0.738 | locus YOR061W, strain CKA2, active compounds read low 0.788 | locus YOR119C, strain RIO1, active compounds read low 0.78 | locus YOR329C, strain SCD5, active compounds read low 0.981 | locus YPL204W, strain HRR25, active compounds read low 0.759 | locus YPL209C, strain IPL1, active compounds read low 0.976 | locus YPR025C, strain CCL1, active compounds read low 0.978 | locus YPR106W, strain ISR1, active compounds read low 0.976 | locus YPR111W, strain DBF20, active compounds read low 0.966 | strain NNK1, active compounds read low 0.947 | strain TSCII, active compounds read low 0.975

c1ccc2c(N3CCNCC3)cccc2c1
inactive: locus YAL040C, strain CLN3, active compounds read low 1.03 | locus YCL061C, strain MRC1 (second series), active compounds read low 1 | [3] 0.994 | locus YDR363W, strain ESC2, active compounds read low 0.999 | locus YER002W, strain NOP16, active compounds read low 1.01 | [4] 0.993 | locus YGR229C, strain SMI1, active compounds read low 1.02 | locus YMR307W, strain GAS1, active compounds read low 0.99 | [5] 0.991 | locus YNL175C, strain NOP13, active compounds read low 1.01 | locus YNL197C, strain WHI3, active compounds read low 0.997 | locus YNL224C, strain SQS1, active compounds read low 1.01 | [6] 1.01 | locus YOR083W, strain WHI5 (second series), active compounds read low 1 | [7] 1.02 | [8] 1

COc1ccccc1N1CCN(Cc2ccc(F)cc2)CC1
inactive: locus YAL013W, strain DEP1, active compounds read low 1.02 | locus YBR229C, strain ROT2, active compounds read low 0.993 | locus YCL061C, strain MRC1, active compounds read low 1 | [1] 0.992 | [3] 1.02 | locus YEL061C, strain CIN8, active compounds read low 1.01 | [4] 1.01 | [2] 1.06 | locus YHR087W, strain rtc3, active compounds read low 1.01 | locus YJL187C, strain SWE1, active compounds read low 1.02 | locus YJR043C, strain POL32, active compounds read low 1.01 | locus YJR075W, strain HOC1, active compounds read low 0.983 | locus YKL190W, strain CNB1, active compounds read low 1.02 | locus YLR039C, strain RIC1, active compounds read low 0.987 | locus YLR058C, strain SHM2 (second series), active compounds read low 1.02 | locus YLR085C, strain ARP6, active compounds read low 1.04 | locus YLR262C, strain YPT6, active compounds read low 1.01 | locus YML094W, strain GIM5, active compounds read low 1 | locus YMR219W, strain ESC1, active compounds read low 1.01 | locus YMR263W, strain SAP30, active compounds read low 1.01 | locus YNL128W, strain TEP1, active compounds read low 1.02 | [5] 0.997 | locus YNL298W, strain CLA4 (second series), active compounds read low 1.05 | [6] 1 | locus YNR030W, strain Alg12, active compounds read low 1.04 | [7] 1 | [8] 0.998 | locus YPR135W, strain CTF4, active compounds read low 1
